A selection: hits, their analogues and other compounds. The true share with any hit is near 7.5%.
ELG1 genotox = genotoxicity induction in ELG1-luciferase HEK293T cells | AID 504466 | HEK293T ELG1-luciferase reporter, luminescence, 16 h | Potency, µM (doses to about 46 µM), inactives show at the highest dose activity change, positive = activation, most hits filed as activators | hit rate 1.3% among 330,000; note: % of control where 0% means no effect; nearly all actives have a fitted effect of over 60% in size
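Cells (2,000/well) expressing the ELG1-luciferase fusion are dosed by pin tool and kept 16 hr at 37 °C, 5% CO2. Signal comes from ONE-Glo luciferase reagent after 30 min at room temperature.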
NPC1 prom act = activators of NPC1 promoter. Potency, µM (titrated, usually from 9.22 µM), without a hit: at the highest dose activation, actives largely listed as activators. hit rate 2.4% among 320,000. AID 485313. Huh7 NPC1 promoter luciferase reporter, 24 h; note: % of control where 0% means no effect; nearly all actives have a fitted effect of over 60% in size
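Compounds in DMSO were transferred onto Huh7 NPC1-luciferase reporter cells pre-incubated 2 h; after 24 h at 37 °C, Amplite reagent was dispensed and luminescence recorded 10 min later.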
FLuc counter = firefly luciferase modulation, counter-screen for miR-21 project; Potency, µM (top dose mostly 57.5 µM), for the others: at the top dose activity change, negative = inhibition, hits mostly inhibitors; P08659; purified FLuc, Km substrates, luminescence inhibition; hit rate 6.9% among 360,000;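 note: plate controls were vehicle for no effect and reference inhibitor for full effect; nearly all actives have a fitted effect of over 55% in size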
Target sequence (P08659 whole entry, looked up): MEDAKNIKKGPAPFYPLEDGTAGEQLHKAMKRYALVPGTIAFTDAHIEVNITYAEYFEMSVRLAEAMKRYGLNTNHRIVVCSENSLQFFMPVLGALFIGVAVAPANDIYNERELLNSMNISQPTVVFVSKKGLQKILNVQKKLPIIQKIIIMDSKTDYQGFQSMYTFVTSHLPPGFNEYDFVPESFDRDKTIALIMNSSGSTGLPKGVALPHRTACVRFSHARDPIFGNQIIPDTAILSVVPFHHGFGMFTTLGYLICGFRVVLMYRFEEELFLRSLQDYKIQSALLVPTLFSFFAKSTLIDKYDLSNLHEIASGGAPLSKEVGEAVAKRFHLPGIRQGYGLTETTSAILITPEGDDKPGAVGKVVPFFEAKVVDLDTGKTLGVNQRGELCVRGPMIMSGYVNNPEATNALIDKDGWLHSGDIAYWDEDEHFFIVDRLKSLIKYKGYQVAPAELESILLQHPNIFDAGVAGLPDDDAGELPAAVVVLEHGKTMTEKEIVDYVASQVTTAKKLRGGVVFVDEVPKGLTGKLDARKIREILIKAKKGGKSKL
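Purified P. pyralis luciferase (10nM final) with 10uM D-luciferin and 10uM ATP (Km levels) in 50mM Tris acetate pH 7.5, 10mM Mg acetate, 0.01% Tween-20, 0.05% BSA; qHTS 6-point titration, ~60 µM downward; luminescence read.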
Rab9 promoter act = activators of Rab9 promoter | AID 485297 | Potency, µM (top dose mostly 9.22 µM), for inactives: at the top dose activation, negative = inhibition, hits mostly activators | Huh7 Rab9 promoter-luciferase reporter, luminescence, 24 h | hit rate 2.8% among 320,000; note: % of control where 0% means no effect; nearly all actives have a fitted effect of over 60% in size
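Luminescence read-out: Huh7 cells stably expressing Rab9-luciferase, treated 24 h with compound at 37 °C, then lysed with luciferase reagent for 10 min at ambient before reading.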
KinaseGlo FLuc = Kinase-Glo luciferase inhibition (counter-screen); Q27757; Kinase-Glo luciferase, ATP luminescence, 8 min; Potency, µM (doses to about 38.3 µM), inactives show at the top dose activity change, negative = inhibition, most hits filed as inhibitors; hit rate 0.28% among 200,000; note: % is set by controls: 0 for no effect and ±100 for the full control effect; nearly all actives have a fitted effect of over 60% in size
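Inhibition of Kinase-Glo luciferase light generation was assessed at 10 uM ATP in pH 7.2 imidazole buffer, with luminescence measured after eight minutes at ambient temperature.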
SMN2 splice up = enhancers of SMN2 splice variant expression. Potency, µM (titrated, usually from 46.1 µM), for inactives: top-dose activity change, positive = activation, usual class: activators. AID 1458. hit rate 2.8% among 210,000. HEK293 SMN2-luciferase splicing reporter, luminescence, 30-36 h; note: % of control where 0% means no effect; nearly all actives have a fitted effect of over 55% in size
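HEK293 cells carry an SMN2 […]–luciferase reporter in which exon 7 inclusion puts luciferase in frame. Cells were plated 10-12 h before compound addition, then incubated 30-36 h at 37C. ONE-Glo luminescence was read; sodium butyrate at 4.5 mM final served as control.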
* = called active by the depositor; ? = inconclusive; . = no result shown; [ ] = another dose, or the depositor's remark. Calls come from the whole dose curve; as a rule, active = well fitted curve in the direction sought with a large enough effect; inconclusive = small, poorly fitted or top-dose-only effect, or another doubt; inactive = no such curve, though single readings can be large; an effect the other way counts as inactive or inconclusive. Potency is the fitted concentration of half-maximal effect.

SMILES	ELG1 genotox	NPC1 prom act	FLuc counter	Rab9 promoter act	KinaseGlo FLuc	SMN2 splice up
COc1ccc(-c2nc3cc(C)ccn3c2NCc2ccc3c(c2)OCO3)cc1	2%	15%	17µM*	?	-12%	.
COC(=O)c1ccc(N/C=C/C(=O)c2ccc(OC)c(OC)c2)cc1	?	9%	-18%	10%	-8%	-10%
CC(C)Oc1ncnc2c1[nH]c1ccccc12	-2%	-9%	15µM*	-16%	.	.
O=C(CSc1nnc2scc(-c3ccccc3)n12)Nc1ccc2c(c1)OCCO2	0%	1%	2%	-2%	-2%	?
Cc1ccccc1NC(=O)c1cnn(-c2ccccc2)c1C	4%	?	13µM*	?	.	.
N/C(=N\OC(=O)c1ccc(Br)cc1)c1ccncc1	?	?	4.8µM*	?	-20%	?
COc1cccc(CNc2ccc3c(c2)ncn3C(C)C)c1OC	14%	4µM*	17µM*	4µM*	1%	?
COc1cccc(N(CC(=O)N2CCC(C)CC2)S(=O)(=O)c2ccc(C)cc2)c1	.	.	-6%	.	.	-6%
Cc1ccc(CN2C(=O)N/C(=C\c3ccc(-c4ccc(C(=O)O)cc4C)o3)C2=O)cc1	-2%	-1%	1%	-6%	.	.
c1ccc(CN=C2NN=C(c3cc4ccccc4o3)CS2)cc1	1%	18%	17µM*	18%	5%	18%
Nc1nnn(CC(=O)N/N=C/c2cccc(Cl)c2)n1	3%	-3%	2%	-5%	.	.
O=C(Nc1nc2c(F)cc(F)cc2s1)c1ccccn1	9.2µM*	0.11µM*	0.67µM*	0.1µM*	?	2.8µM*
Cc1ccc(C2=CC(c3ccccc3F)n3c(nc4ccccc43)N2)cc1C (stereo unspecified)	.	.	6µM*	.	.	.
S=c1nc(Cc2ccccc2)[nH]c2ccccc12	8%	0%	-1%	-2%	.	.
CCOc1ccc(CNC(=O)c2c(C)nn(-c3ccc(F)cc3)c2-n2cccc2)cc1	.	.	-2%	.	.	.
CC(C)C(=O)Nc1ccc(Sc2ccc(F)cc2)cc1	0%	-3%	1%	-1%	-1%	-8%
COc1cc(OC)c(NC(=O)NC(C)c2c(-n3cccc3)sc(C)c2C)cc1Cl (stereo unspecified)	.	.	-11%	.	.	-4%
Cc1ccc2oc(-c3ccc(C)c(NC(=O)/C=C/c4ccco4)c3)nc2c1	.	.	12µM*	.	.	?
CCCn1c(C)cc(/C=C(\C#N)C(=O)OCC(=O)Nc2ccc(OC)c(Cl)c2)c1C	2%	-1%	?	11%	.	.
COc1cc(C(=O)NCCOc2ccccc2)cc(OC)c1OC	8%	1%	-6%	-1%[1.84 µM]	.	.
Nc1c(C(=O)c2ccccc2)sc2nsc(SCCN3CCCC3)c12	8%	-4%	24µM*	23%	.	.
Cc1ccc(-c2cnc(-c3ccccc3C(=O)O)o2)cc1	?	?	13µM*	?	.	.
Cc1ccc(CSCC(=O)Nc2ccc3c(c2)OCO3)cc1	-1%	11%	-16%	0%	1%	7%
CCC(Sc1nc2nccnc2c(=O)n1Cc1ccc(OC)cc1)C(=O)NC1CCCCC1 (stereo unspecified)	.	.	3%	.	.	.
O=[N+]([O-])c1ccccc1OCCCN1CCOCC1	1%	-4%	-8%	-12%	-1%	-4%
SMILES	ELG1 genotox	NPC1 prom act	FLuc counter	Rab9 promoter act	KinaseGlo FLuc	SMN2 splice up
CC(=O)c1ccc(OCc2cc(C(=O)N3CCCCCCC3)no2)cc1	-6%	14%	?	28%	.	.
COc1ccc(-c2nc(CC(=O)O)cs2)cc1OC	8%	0%	1%	-7%	-2%	7%
CCOc1ccc(NC(=O)c2cc3cc(C)ccc3n2C)cc1	.	.	-3%	.	.	.
O=C(CCSc1ccccn1)c1ccccc1	-2%	-1%	6µM*	-2%	-3%	3%
CN1CCN(C(=O)Cn2c(-c3cccs3)cc3cc(Cl)ccc32)CC1	.	.	-6%	.	.	.
Cc1c(N=C/C=C/c2ccccc2)cnn1C	2%	1%	6.7µM*	2%	0%	-10%
Cc1ccc(NC(=O)Nc2ccc3c(c2)CCC3)cc1C	14%	30%	1%	29%	.	.
CN(C)c1ccc(/C=C(/C#N)C(=O)NCc2ccccc2)o1	?	?	?	?	4%	13µM*
Cc1ccc(-c2cc(C(=O)N/N=C/c3ccco3)[nH]n2)cc1	9%	-1%	21µM*	15%	-3%	16%
CC1CCn2c(nc3cc(C(=O)NCCc4ccccc4)ccc32)C1 (stereo unspecified)	.	.	9.5µM*	.	.	.
Cc1ccc(/C=C(\C#N)C(=O)Nc2cccc(Br)c2)o1	.	.	2%	.	.	1%
COc1ccc2oc(C(=O)Nc3nc(C)cs3)c(C)c2c1	?	2.5µM*	0.6µM*	5.6µM*	.	.
O=C(Nc1nnc(COc2ccccc2)s1)c1ccco1	5%	-2%	-13%	-5%	-1%	19%
Cc1ccccc1Nc1c(-c2ccc(Br)o2)nc2ccc(Cl)cn12	.	.	?	.	.	5%
CSc1cccc(NC(=O)N2CCc3ccc(NC(=O)c4ccccn4)cc3C2)c1	-7%	2.5µM*	8.5µM*	4µM*	.	.
O=C(N=Nc1ccc(NOC(=O)c2ccccc2Br)cc1)c1ccccc1O	3%	?	8.5µM*	?	-21%	-29%
CCSc1ncc(Cl)c(C(=O)Nc2nc3ccc(Cl)cc3s2)n1	.	.	?	.	.	3%
COc1ccc(CNC(=O)c2cc3c(s2)CS(=O)C3)cc1 (stereo unspecified)	5%	1%	2%	4%	-4%	-12%

Compound activity deposited in PubChem by National Center for Advancing Translational Sciences (NCATS).
